From PubChem
Compounds with a hit are over-represented: about 17% of the library has one in this group of screens.
DT40 TDP1 no CPT: qHTS for Inhibitors of human tyrosyl-DNA phosphodiesterase 1 (TDP1): qHTS in cells in absence of CPT; DT40 Tdp1-/- hTDP1 cells, no CPT, ATP luminescence, 48 h; Potency, µM (top dose mostly 46.2 µM), without a hit: top-dose activity change, negative = growth inhibition, actives largely listed as inhibitors; actives 15% (n = 420,000); AID 686978, 2013; further: on the % scale 0 is the no-effect control and ±100 the full control effect; nearly all actives have a fitted effect of over 55% in size
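Stably hTDP1-transfected Tdp1-null chicken DT40 cells were treated with library compounds minus camptothecin and grown for at least 48 hr at 37 °C, after which cellular ATP was quantified by luminescence.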
TDP1 block: blocks human tyrosyl-DNA phosphodiesterase 1; Q9NUW8; recombinant TDP1, AlphaScreen DNA substrate cleavage; Potency, µM (series often up to 130 µM), for the others: at the highest dose activity change, negative = inhibition, most hits filed as inhibitors; actives 0.28% (n = 350,000); further: on the % scale 0 is the no-effect control and ±100 the full control effect; nearly all actives have a fitted effect of over 40% in size
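Recombinant human Tdp1 (E. coli-expressed, 1 nM final) preincubated with compounds 15 min at room temperature, then 5'-biotin/3'-phosphotyrosine-FITC DNA substrate (15 nM final) added for 5 min. AlphaScreen beads (10 ug/ml final) added 10 min; cleavage lowers signal.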
ClpP mod: qHTS Assay for Activators of ClpP. ATP-dependent Clp protease proteolytic subunit (Bacillus subtilis (strain 168)), P80244. purified B. subtilis ClpP, FRET peptide cleavage, 20 min. Potency, µM (series often up to 57.5 µM), inactives show at the top dose activity change, negative = active. actives 1.9% (n = 340,000). AID 651965, 2013; active means well fitted falling curve with a large enough effect; inconclusive means small, poorly fitted or top-dose-only effect; inactive means no such curve, though single readings can be large or run the other way; further: the source files actives as falling curves though it sought activators and does not explain the sign; nearly all actives have a fitted effect of over 65% in size
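ClpP 10 microg/mL final, pH 8 Tris/KCl buffer with BSA, glycerol, Tween-20; compound pinned in; FRET-FV substrate; RT 20 min; Ex320/Em430; ΔFRET vs ADEP 5.8 microM, DMSO, no enzyme.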
DT40 TDP1 CPT: DT40-hTDP1 cell growth loss with CPT; chicken DT40 Tdp1-/-;hTDP1 cells + 20 nM CPT, ATP luminescence, 48 h; Potency, µM (doses to about 46.2 µM), for the others: at the top dose activity change, negative = growth inhibition, hits mostly inhibitors; actives 12% (n = 420,000); further: on the % scale 0 is the no-effect control and ±100 the full control effect; nearly all actives have a fitted effect of over 55% in size
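Chicken DT40 Tdp1-/- cells complemented with human TDP1, 400 cells/well, exposed to compounds plus 20 nM camptothecin for at least 48 h at 37 C; viability read as ATP content by CellTiter-Glo luminescence.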
The depositor's hits bear a star; u = inconclusive; x = no result given. Unless noted, the call rests on the fitted dose curve; in most records, active means well fitted curve in the direction sought with a large enough effect; inconclusive means small, poorly fitted or top-dose-only effect, or another doubt; inactive means no such curve, though single readings can be large; an effect the other way counts as inactive or inconclusive. Potency means the concentration at half of the fitted maximal effect.

SMILES | DT40 TDP1 no CPT | TDP1 block | ClpP mod | DT40 TDP1 CPT
C=CCn1nc(C(=O)Nc2ccc(OC)cc2)cc1-c1sc(NC(=O)c2ccccc2)nc1C | u | x | u | 18µM*
COc1ccc(OCCNC(=O)c2ccc3nc(C)c(N(C)Cc4ccc(NC(C)=O)cc4)n3c2)cc1 | 16µM* | x | 0% | 16µM*
Cc1nn(C(C)C(=O)N2CCN(c3ccc(F)cc3)CC2)c(=O)c2c1sc1ccccc12 (stereo not drawn) | -24% | 6% | -2% | -20%
Fc1ccc(F)c(Nc2c3c(nc4ccc(Cl)cc24)CCC3)c1 | u | 4% | u | 16µM*
CC(C)=CCN1CCN(Cc2c[nH]c3ccccc23)CC1CCO (stereo not drawn) | u | 4% | 0% | u
Cn1c(SCc2ccc([N+](=O)[O-])cc2)nnc1-c1cccnc1 | -18% | 8% | x | 4%
Cc1ccc(NS(=O)(=O)c2cccc(C(=O)Nc3cccnc3)c2)c(C)c1 | 15µM* | 2% | -1% | u
OC[C@@H]1CN(CCN2CCOCC2)C[C@H](n2cnc3c(Nc4ccccc4)ncnc32)O1 | -8% | x | 0% | -3%
COc1ccc(-c2nc(C)c(CCNC(=O)C(=O)Nc3cc(C)cc(C)c3)s2)cc1OC | x | 7% | u | x
COC(CC(=O)NNC(=S)Nc1ccccc1)OC | 0% | -2% | x | -2%
COc1ccccc1CNCC(O)(c1ccc(F)cc1)c1ccc(F)cc1 | 13µM* | x | 2% | 18µM*
O=S(=O)(c1ccc(Cl)cc1)N1CCC(c2nc3ccccc3[nH]2)CC1 | 12µM* | x | -3% | u
CC(C)Oc1ccc(CNC(=O)CCC(=O)N2CC(C)Sc3ccccc32)cc1 (stereo not drawn) | u | x | -1% | 16µM*
CCCCN(CCCC)CCNC(=O)c1cn(CC)c2ccc(S(=O)(=O)N3CCc4ccccc4C3)cc2c1=O | 23µM* | 7% | -3% | 21µM*
COCCn1c(=O)cnc2cnc(N3CCN(C)CC3)nc21 | -22% | x | x | 23µM*
O=C(O)c1ccc(CN(c2ccccc2)S(=O)(=O)c2ccccc2)cc1 | 7% | x | 0% | 2%
Cc1ccc(-c2cc(-c3coc4ccc(Cl)cc4c3=O)c3c(n2)-c2ccccc2OC3)cc1 | 0% | -1% | -1% | 6%
CCOC(=O)c1sc(N(Cc2ccccc2)C(=O)CCl)nc1C | 21µM* | x | x | u
NC(=O)CC(NC(=O)c1ccccc1)c1ccc(NCc2ccccc2)c([N+](=O)[O-])c1 (stereo not drawn) | 23µM* | 6% | -3% | 21µM*
Cc1oc(-c2cccc(Br)c2)nc1CN1CCC(C(=O)NCc2ccccc2)CC1 | u | 9% | -3% | 18µM*
Cc1ccc(CNC(=O)c2ccc(N3CCC4(CC3)CC(c3cccc(Br)c3)=NO4)c(NC(=O)c3cccc(C)c3)c2)cc1 | -1% | 0% | -10% | -7%
Cc1cc(C)n(-c2ccc(C(=O)Nc3cccc([N+](=O)[O-])c3)cc2)n1 | u | 1% | x | -23%
O=C1CCN(CCc2ccccc2)CCN1C(CSc1ccc(Br)cc1)c1ccccc1 (stereo not drawn) | x | 9% | x | x
COc1ccccc1CC1S/C(=N/N=C/c2ccco2)NC1=O (stereo not drawn) | 6.5µM* | 0% | x | u
O=C(Cc1cccc(C(F)(F)F)c1)Nc1ccc(S(=O)(=O)N2CCCC2)cc1 | u | 1% | -3% | u
CC/C(=N\NC(=O)CNC(=O)/C=C/c1ccc(OC)cc1)c1ccccc1 | -13% | 9% | x | -2%
COc1ccc(Nc2ncnc3scc(-c4ccc(F)cc4)c23)cc1 | u | 1% | u | u
CC[n+]1c(/C=C/Nc2ccccc2)sc2ccccc21 | 2.9µM* | 7% | -2% | 5.8µM*
COc1ccc(Nc2c3c(nc4ccccc24)CCC3)cc1Cl | 18µM* | 9% | -4% | 12µM*
CC(C)(C)C(=O)c1c(N)[nH]c(C(=O)c2ccccc2)c1-c1ccc(Cl)cc1Cl | u | x | -2% | u
